Assay outcomes as filed in PubChem.
In the library only some 4% were active in any assay of this set; here they are far more common.
PAX8 reporter = inhibitors of PAX8-driven TPO luciferase reporter, primary screen, RMG-I cells, single concentration. SteadyGlo, 24 h. inhibition, % at 12.6 µM. actives 1.2% (n = 360,000);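 active = mean replicate inhibition at least 60% with every replicate also reaching 60%; inconclusive = only one of the two criteria is met; inactive = mean below 60% and not all replicates reaching 60%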;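 note: luciferase light reporting Pax8 driven TPO promoter activity; plate controls were median of neutral control wells for no effect and mitoxantrone controls for full effect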
Shn3 3UTR inh = reduction of Shn3 3'UTR firefly luciferase signal, primary screen, Schnurri-3 inhibitor project, cell-based, Clone20 osteoblasts, set 2 | actives 0.52% (n = 360,000) | Clone20 osteoblast Shn3 3'UTR firefly luciferase, 24 h | inhibition, % at 12.5 µM;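 active = mean inhibition of at least 75% with every replicate also reaching 75%; inconclusive = mean inhibition at least 75% but some replicate below; inactive = mean inhibition below 75%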;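 note: 0% = median of neutral control wells and 100% = pilot-screen positive control compound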
Gli-Sufu antag = Gli-Sufu pathway antagonists, primary screen, luciferase luminescence, Sufu-KO-LIGHT cells, uHTS; Sufu-KO-LIGHT fibroblasts, Gli luciferase reporter luminescence; inhibition, % at 5 µM; actives 0.74% (n = 340,000);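 active = inhibition above about 55%, limit read from the data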;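 note: 0% = DMSO-treated cells and 100% = wells with medium but no cells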
Mdm2-MdmX inh = inhibitors of human Mdm2-MdmX association, primary screen, cell-based, luminescence, split luciferase, SaOS-2, uHTS; actives 3% (n = 330,000); Protein Mdm4 (Homo sapiens) + E3 ubiquitin-protein ligase Mdm2 (Homo sapiens), …; SaOS-2 split-luciferase Mdm2/MdmX complementation; inhibition, % at 8 µM; AID 485346, 2010;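 active = inhibition of at least 50% at 8 µM in the primary screen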
CSC inhib = cancer stem cell viability inhibitors, primary screen, luminescence | cancer stem cell-like cells viability | inhibition, % at 7.5 µM | actives 1.1% (n = 300,000); in the data active = inhibition above about 75%; inconclusive = no clear call, values can overlap the other calls; tested in HMLE shEcad cells
Beta cell apopt = inhibitors of cytokine-induced beta cell apoptosis, primary screen, luminescence; INS-1E cytokine-induced death, ATP luminescence, 48 h; percent of positive-control rescue, neutral wells zero; protection from apoptosis, % (concentration not given with the values); actives 0.8% (n = 300,000); AID 435005, 2010;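 active = Every replicate reaches about 75%, or at least half do and their mean reaches it too, limit read from the data; inconclusive = At least half of replicates reach the limit but their mean does not; inactive = Under half of replicates reach the limit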;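 note: 0% = cytokine-treated negative control wells and 100% = positive control rescue; higher means more ATP so stronger rescue from cytokine killing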
Mdm2 MdmX conf = Mdm2-MdmX complex disruptors, retested hits, confirmation, luminescence, single concentration; Mdm2-MdmX binding, luminescent assay; actives 55% (n = 10,000); inhibition, % at 8 µM; AID 489028, 2010; shares compounds with Mdm2-MdmX inh; in the data active = inhibition above about 40%
Full FLuc ctr = full-length luciferase signal inhibition, confirmation, counter-screen for Mdm2/MdmX interaction inhibitor project, cell-based, single concentration, SaOS-2; shares compounds with Mdm2-MdmX inh; SaOS-2 full-length luciferase counterscreen, luminescence; inhibition, % at 8 µM; actives 77% (n = 6,200); AID 504607, 2011;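 active = mean inhibition at 8 µM reaching about 37%, which flags the compound as non-specific, limit read from the data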;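 note: p53-null SaOS-2 cells with luciferase driven by a doxycycline-inducible promoter; compound on cells about two nights before reading with doxycycline added after day one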
The depositor's hits bear a star; ? = inconclusive; . = not tested or not shown.

SMILES | PAX8 reporter | Shn3 3UTR inh | Gli-Sufu antag | Mdm2-MdmX inh | CSC inhib | Beta cell apopt | Mdm2 MdmX conf | Full FLuc ctr
O=C1CC(c2ccco2)Cc2c1cnn2-c1nc2ccccc2s1 (stereo not given) | 19.4 | -3.0 | -10.1 | 50.4* | -19.7 | 0.0 | 6.3 | .
CC(C)NC(=O)Nc1cccc2c1O[C@@H](CN(C)Cc1ccc(-c3ccccc3)cc1)[C@@H](C)CN([C@@H](C)CO)C2=O | 9.2 | . | . | . | . | . | . | .
Cc1cccc(C)c1NC(=S)N=Nc1c(O)n(C)c2ccc(S(=O)(=O)N3CCOCC3)cc12 | 1.5 | 36.4 | 23.9 | 63.8* | 29.2 | 9.0 | 30.5 | .
COc1cccc(-c2cc(-c3cccnc3)nc(N)c2C#N)c1 | -3.8 | 14.9 | -4.7 | 59.5* | -3.7 | -1.2 | 11.5 | .
C[C@@H]1CCCCO[C@@H](CN(C)Cc2ccncc2)[C@@H](C)CN([C@H](C)CO)C(=O)c2cc(NC(=O)c3ccncc3)ccc2O1 | -4.7 | . | . | . | . | . | . | .
CCN(C(=O)Cn1nc(C)n2c(cc3cc(C)ccc32)c1=O)c1ccccc1 | -11.3 | -10.6 | -8.2 | -12.0 | -18.6 | 10.3 | . | .
O=C(N/N=C(\CC(=O)c1cccs1)C(F)(F)F)c1ccncc1 | 11.1 | 23.9 | -5.8 | 65.8* | 25.1 | -8.7 | 18.1 | .
COc1ccc(NC(=O)C(=O)c2cn(CC(=O)N3CCCC3)c3ccccc23)cc1 | 50.5 | -0.9 | 26.9 | 58.3* | 1.0 | 9.3 | 54.5* | 88.6*
CC[C@@]1(C(=O)OC)N[C@H](CN(C)C(=O)Nc2ccc(C(F)(F)F)cc2)[C@@H]2C(=O)N(Cc3ccccc3)C(=O)[C@@H]21 | 10.6 | -10.3 | 4.1 | 84.2* | . | -6.7 | 81.4* | 32.2
CC(=O)NC1=C(NC2CCS(=O)(=O)C2)C(=O)c2ccccc2C1=O (stereo not given) | 14.9 | -23.1 | 0.9 | 1.6 | -23.2 | 52.5 | . | .
O=C(C[C@H]1CC[C@H]2[C@@H](COC[C@H](O)CN2Cc2cc(F)cc(F)c2)O1)NC1CCC1 | -16.2 | . | . | . | . | . | . | .
CO[C@@H]1CN(C)C(=O)c2ccc(NS(=O)(=O)c3cccc(Cl)c3)cc2OC[C@@H](C)N(C(=O)Cc2cccnc2)C[C@H]1C | 1.6 | . | . | . | . | . | . | .
CCC(=O)NC(c1cccs1)c1cc(Cl)c2cccnc2c1O (stereo not given) | 58.5 | 72.8 | 46.7 | 85.9* | 119.2* | 98.9* | 75.8* | 21.1
COc1cccc(/C=N/NC(=O)CNC(=O)COc2ccccc2)c1O | 25.2 | 8.4 | 4.8 | 15.2 | 55.1 | 18.6 | . | .
Cc1cc(N/N=C/c2ccccc2Cl)nc(NCc2ccccc2)n1 | -43.4 | 32.0 | 20.8 | 71.7* | 93.6* | 35.1 | 38.2 | .
CCOC(=O)c1sc(=NC(=O)c2ccc(C)cc2)n(C)c1C | -56.6 | -47.3 | -22.2 | -123.9 | -15.6 | -2.8 | . | .
COc1ccc(C=C2c3ccccc3C(=O)c3ccccc32)c(OC)c1 | 59.5 | 28.8 | . | 65.8* | -10.3 | 8.0 | 57.4* | 97.1*
COc1cc(/C=C/[N+](=O)[O-])ccc1OCc1cccc(C(=O)O)c1 | . | . | -109.6 | 55.2* | . | . | 47.0* | 35.1
C=Cn1ccnc1P(=S)(c1ccc2c(c1)c1ccccc1n2CC)c1nccn1C=C | . | -7.2 | -2.3 | 66.6* | 106.2* | 14.7 | 63.2* | 55.9*
C[C@@H]1CCCCO[C@@H](CN(C)C(=O)c2ccncc2)[C@@H](C)CN([C@@H](C)CO)C(=O)c2cc(NC(=O)C3CCCCC3)ccc2O1 | -18.8 | . | . | . | . | . | . | .
O=C1CC(c2cc(F)ccc2F)c2cc3c(cc2N1)CCC3 (stereo not given) | 41.4 | 39.2 | 4.1 | 51.8* | 54.4 | -1.2 | 52.1* | 71.9*
COC(=O)[C@@]1(Cc2ccccc2)[C@H]2C(=O)N(Cc3ccccc3)C(=O)[C@H]2[C@H]2CN=C(SCc3ccc(C)cc3)N21 | . | 17.5 | 4.7 | 57.8* | . | . | 65.5* | 46.4*
COc1ccc(/C=N/NC(=O)c2cc(-c3ccccc3)nc3ccccc23)cc1O | -20.0 | 19.7 | -1.3 | 8.0 | 1.8 | 11.2 | . | .
O=C(NC(=Nc1nc2ccccc2o1)NC(=O)c1ccccc1)c1ccccc1 | -31.3 | -13.7 | -59.0 | -45.7 | -7.3 | -3.8 | . | .
C[C@@H]1CN([C@H](C)CO)C(=O)c2c(c3ccccc3n2C)-c2ccccc2CO[C@@H]1CN(C)Cc1cccnc1 | 35.2 | . | . | . | . | . | . | .
SMILES | PAX8 reporter | Shn3 3UTR inh | Gli-Sufu antag | Mdm2-MdmX inh | CSC inhib | Beta cell apopt | Mdm2 MdmX conf | Full FLuc ctr
CCC(=O)Nc1ccc2c(c1)OC[C@@H](C)N(C(=O)CN(C)C)C[C@@H](C)[C@@H](OC)CN(C)C2=O | -14.6 | . | . | . | . | . | . | .
COc1ccc(/C=N/NC(=O)c2ccoc2C)cc1COc1c(C)cccc1C | 1.8 | 43.3 | -13.9 | 75.5* | 69.7 | 54.1 | 31.9 | .
O=C(NCCc1ccccc1)c1ccc2c(c1)OCO2 | 53.9 | 21.6 | -60.0 | 66.5* | 1.5 | 0.3 | 57.0* | 51.6*
CCOC(=O)Nc1ccc2c(c1)N(C(=O)CCN(CC)CC)c1ccccc1S2=O (stereo not given) | 108.6* | 1.2 | 4.2 | 67.3* | 35.8 | . | 53.5* | 29.9
COc1ccccc1NC(=O)N[C@@H]1C=C[C@@H](CC(=O)NCc2ccc(Cl)c(Cl)c2)O[C@H]1CO | 39.8 | . | . | . | . | . | . | .
O=[N+]([O-])c1cc(S(=O)(=O)Nc2cccc(Cl)c2)ccc1N/N=C/c1ccc(N2CCOCC2)cc1 | 8.8 | 9.3 | -6.3 | 84.1* | 36.0 | 18.0 | 2.5 | .
CC1(C)C[C@H](O)[C@]2(CO)[C@H](O)C[C@]3(C)C(=CCC4[C@@]5(C)CC[C@H](O)C(C)(C)C5CC[C@]43C)[C@@H]2C1 (stereo not given in full) | 14.1 | 34.9 | 4.7 | 100.5* | ? | 55.6 | 28.5 | .
Cc1ccc(C(=O)Nc2nnc(-c3ccco3)o2)cc1 | -31.3 | -8.0 | -18.2 | -14.3 | -3.4 | -0.7 | . | .
O=c1cc(CN2CCN(c3ccc(F)cc3)CC2)c2cc3c(cc2o1)CCCC3 | . | 28.3 | 6.3 | 67.7* | -17.6 | 15.5 | 0.7 | .
C[C@H]1CN([C@@H](C)CO)C(=O)c2cc(NC(=O)Nc3cccc4ccccc34)ccc2O[C@@H]1CN(C)Cc1ccc(C(=O)O)cc1 | 3.1 | . | . | . | . | . | . | .
NC(=O)C1CCN(C(=O)N2c3ccccc3Sc3ccccc32)CC1 | . | 3.7 | -12.7 | 13.6 | -0.1 | -6.4 | . | .
C[C@H]1CN([C@@H](C)CO)S(=O)(=O)c2ccc(-c3ccccc3F)cc2O[C@H]1CN(C)Cc1cccnc1 | 18.9 | . | . | . | . | . | . | .
